Measured values reported in PubChem BioAssay.
The source made the active and inactive calls.

Assays:
[1] = E. coli DRC41 culture turbidity changes, primary screen, E. coli filamentation inducer project, strain DRC41, OD650, 48 h (AID 1152);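 note: E. coli MC1000 strain DRC41 lacking acrAB efflux pump and sulA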; conditions: E. coli DRC41 (acrAB sulA), higher = more signal, called active from +8 up or from −8 down
[2] = small-molecule binders of probe aLefty1, primary screen, biochemical, small-molecule microarray, 635/667 nm fluorescence (AID 1153); conditions: higher = more signal;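 note: score merges spot fluorescence with signal-to-noise ratio from the scanned slide images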
[3] = PSAC antagonists in infected red cells, primary screen, cell-based, P. falciparum Indochina, OD700, 1 h (AID 1154); conditions: P. falciparum Indochina infected RBC osmotic lysis, higher = more signal, called active from +8 up or from −8 down
[4] = PSAC antagonists in infected red cells, primary screen, cell-based, P. falciparum Indochina, OD700, 2 h (AID 1155);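 note: lysis reports solute entry through the parasite surface anion channel PSAC; channel blockers reduce lysis of infected cells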; conditions: P. falciparum Indochina infected erythrocytes, osmotic lysis OD700; higher = more signal, called active from +8 up or from −8 down
[5] = osmotic lysis modulators in infected erythrocytes, primary screen, PSAC antagonist project, cell-based, P. falciparum Indochina, OD700, 3 h (AID 1156); conditions: higher = more signal, called active from +8 up or from −8 down
[6] = PSAC antagonists in infected red cells, primary screen, cell-based, P. falciparum Indochina, OD700, 18 h (AID 1157); conditions: P. falciparum Indochina infected erythrocytes, osmotic lysis OD700, 18 h; higher = more signal, called active from +8 up or from −8 down
[7] = modulators of S6 phosphorylation in cells, primary screen, cell-based, A549, cytoblot, luminescence, serum-stimulated (AID 1158); conditions: A549 phospho-S6 cytoblot, 5 h, higher = more signal;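 note: serum-stimulated A549 lung adenocarcinoma cells; signal is phosphorylated S6 detected by cytoblot immunostaining with HRP secondary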
[8] = target: NADPH oxidase 2 (Homo sapiens) (UniProt P04839); test: NOX2-dependent H2O2 signal modulators, primary screen, NOX inhibitor project, cell-based, HEK293-NOX2, PMA-stimulated, Amplex Red fluorescence (AID 1159); conditions: 45 min, higher = more signal, called active from +8 up or from −8 down; note: test concentration not given here
[9] = target: NADPH oxidase 4 (Homo sapiens) (UniProt Q9NPH5); test: NOX4-dependent H2O2 signal modulators, primary screen, NOX inhibitor project, cell-based, HEK293-NOX4, tetracycline-induced, Amplex Red fluorescence (AID 1160); conditions: 45 min, higher = more signal, called active from +8 up or from −8 down
[10] = target: NADPH oxidase 5 (Homo sapiens) (UniProt Q96PH1); test: NOX5-dependent H2O2 signal modulators, primary screen, NOX inhibitor project, cell-based, HEK293-NOX5, Amplex Red fluorescence (AID 1161); conditions: HEK293-NOX5, ionomycin, 45 min, higher = more signal
[11] = A549 cell viability effects, profiling panel, calcein-AM fluorescence, 48 h, basal (AID 1162); conditions: higher = more signal; note: test concentration not given here
[12] = adipocyte viability effects, profiling panel, cell-based, 3T3-L1 adipocytes, calcein-AM fluorescence, 48 h, basal (AID 1163); conditions: 3T3-L1 adipocytes viability, higher = more signal; note: test concentration not given here
[13] = HepG2 cell viability effects, profiling panel, calcein-AM fluorescence, 48 h, basal (AID 1164); conditions: higher = more signal; note: test concentration not given here
[14] = MM1S cell viability effects, profiling panel, calcein-AM fluorescence, 48 h, basal (AID 1165); conditions: higher = more signal;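 note: viability of MM1S multiple myeloma cells under basal unstimulated conditions; test concentration not given here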
[15] = basal RPMI8226 viability, no added stimulus, profiling panel, cell-based, calcein-AM fluorescence, 48 h, PK04 Diversity Set (AID 1166); conditions: RPMI8226 myeloma viability, higher = more signal;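 note: cells grown under basal conditions without added stimulus; test concentration not given here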
[16] = basal HepG2 mitochondrial membrane potential changes, profiling panel, cell-based, JC-1 fluorescence, 24 h, 100 nL compound (AID 1167); conditions: higher = more signal; note: test concentration not given here
[17] = basal 3T3-L1 adipocyte mitochondrial potential changes, profiling panel, cell-based, JC-1 fluorescence, 3T3-L1 adipocytes, 24 h, 100 nL compound (AID 1168); conditions: JC-1 mitochondrial fluorescence, higher = more signal, called active from +8 up or from −8 down; note: test concentration not given here
[18] = basal RPMI8226 mitochondrial membrane potential changes, profiling panel, cell-based, JC-1 fluorescence, 24 h, 100 nL compound (AID 1169); conditions: RPMI8226 myeloma, JC-1 mitochondrial potential fluorescence, higher = more signal; note: test concentration not given here
[19] = basal MM1S mitochondrial membrane potential changes, profiling panel, cell-based, JC-1 fluorescence, 24 h, 100 nL compound (AID 1170); conditions: higher = more signal; note: test concentration not given here
[20] = A549 lung cancer cell viability effects, profiling panel, resazurin fluorescence, 24 h, PK04 Diversity Set (AID 1171); conditions: higher = more signal, called active from +8 up or from −8 down; note: test concentration not given here

Chain of NADPH oxidase 4 (Homo sapiens) (Q9NPH5 whole entry, looked up): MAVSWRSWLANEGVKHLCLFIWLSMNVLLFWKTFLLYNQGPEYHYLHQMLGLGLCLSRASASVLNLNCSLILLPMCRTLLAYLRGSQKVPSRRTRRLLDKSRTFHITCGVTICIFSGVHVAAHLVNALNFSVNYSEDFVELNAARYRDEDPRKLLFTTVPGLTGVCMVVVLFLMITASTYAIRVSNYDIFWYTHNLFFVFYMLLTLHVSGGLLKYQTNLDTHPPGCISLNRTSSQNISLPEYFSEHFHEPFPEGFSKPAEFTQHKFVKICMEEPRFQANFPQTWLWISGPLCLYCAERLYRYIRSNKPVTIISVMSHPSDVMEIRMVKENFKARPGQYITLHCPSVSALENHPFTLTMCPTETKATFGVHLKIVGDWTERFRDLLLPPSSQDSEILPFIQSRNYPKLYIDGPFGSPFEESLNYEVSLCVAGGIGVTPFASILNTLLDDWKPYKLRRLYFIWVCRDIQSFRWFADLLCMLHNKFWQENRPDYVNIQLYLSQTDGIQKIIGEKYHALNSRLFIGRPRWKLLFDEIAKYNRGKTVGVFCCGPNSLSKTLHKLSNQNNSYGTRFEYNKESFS
Chain of NADPH oxidase 2 (Homo sapiens) (P04839 whole entry, looked up): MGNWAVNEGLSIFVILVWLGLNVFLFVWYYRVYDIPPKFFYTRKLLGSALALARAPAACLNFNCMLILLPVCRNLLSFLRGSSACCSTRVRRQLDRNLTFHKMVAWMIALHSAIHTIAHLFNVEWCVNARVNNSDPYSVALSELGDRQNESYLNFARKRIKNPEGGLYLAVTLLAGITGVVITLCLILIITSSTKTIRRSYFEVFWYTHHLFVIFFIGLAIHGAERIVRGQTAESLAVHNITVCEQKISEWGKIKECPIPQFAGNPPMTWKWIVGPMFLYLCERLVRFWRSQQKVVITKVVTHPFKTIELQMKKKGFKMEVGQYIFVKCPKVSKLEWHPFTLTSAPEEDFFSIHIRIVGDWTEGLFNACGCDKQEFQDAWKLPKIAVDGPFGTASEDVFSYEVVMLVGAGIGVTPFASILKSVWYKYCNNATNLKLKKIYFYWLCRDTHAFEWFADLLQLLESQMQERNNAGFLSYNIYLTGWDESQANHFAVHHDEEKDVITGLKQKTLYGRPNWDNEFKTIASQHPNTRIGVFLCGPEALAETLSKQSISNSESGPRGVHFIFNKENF
Chain of NADPH oxidase 5 (Homo sapiens) (Q96PH1 whole entry, looked up): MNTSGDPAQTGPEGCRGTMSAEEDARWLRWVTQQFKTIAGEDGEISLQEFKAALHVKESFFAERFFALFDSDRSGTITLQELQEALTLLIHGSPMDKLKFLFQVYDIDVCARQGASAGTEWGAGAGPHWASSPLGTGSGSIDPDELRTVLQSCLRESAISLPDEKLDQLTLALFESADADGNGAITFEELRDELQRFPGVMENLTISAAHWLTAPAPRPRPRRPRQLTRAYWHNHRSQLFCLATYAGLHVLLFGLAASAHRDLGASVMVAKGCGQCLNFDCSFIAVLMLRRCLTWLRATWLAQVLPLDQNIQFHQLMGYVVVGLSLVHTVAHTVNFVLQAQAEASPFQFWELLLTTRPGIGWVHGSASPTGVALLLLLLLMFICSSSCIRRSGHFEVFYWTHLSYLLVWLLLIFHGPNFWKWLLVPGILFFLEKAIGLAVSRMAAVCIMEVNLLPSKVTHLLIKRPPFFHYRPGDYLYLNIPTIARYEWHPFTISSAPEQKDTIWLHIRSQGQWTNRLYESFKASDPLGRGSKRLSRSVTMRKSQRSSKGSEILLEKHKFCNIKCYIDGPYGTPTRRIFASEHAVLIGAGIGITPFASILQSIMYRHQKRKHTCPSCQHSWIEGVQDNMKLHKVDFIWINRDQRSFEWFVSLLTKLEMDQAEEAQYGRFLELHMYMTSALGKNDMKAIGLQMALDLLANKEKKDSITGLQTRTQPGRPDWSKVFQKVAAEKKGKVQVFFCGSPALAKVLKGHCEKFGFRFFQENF

Row | Compound | z-score [1] | composite z-score [2] | z-score [3] | z-score [4] | z-score [5] | z-score [6] | z-score [7] | z-score [8] | z-score [9] | z-score [10] | z-score [11] | z-score [12] | z-score [13] | z-score [14] | z-score [15] | z-score [16] | z-score [17] | z-score [18] | z-score [19] | z-score [20]
1 | C[C@H]1C2[C@H](Cc3ccccc3)NC(=O)[C@]23C(=O)NCC(=O)N2CCC[C@H]2C(=O)NC/C=C\C/C=C/C3[C@@H]2O[C@]12C (stereo not given in full) | 0.822 (inactive) | -0.193 | -0.0865 (inactive) | -0.387 (inactive) | -0.62 (inactive) | -0.113 (inactive) | 0.255 | 0.212 (inactive) | 1.07 (inactive) | 0.649 | 0.379 | 0.491 | 0.409 | 0.163 | -0.547 | -0.324 | 0.0628 (inactive) | -1.03 | 0.227 | 0.87 (inactive)
2 | O=C1NC(=O)C2C1C=CC(C(O)c1cccc(O)c1)N2Nc1ccc(Cl)cc1Cl (stereo not given) | -4.5 (inactive) | 0.139 | 4.82 (inactive) | 1.36 (inactive) | -0.608 (inactive) | 0.901 (inactive) | -1.22 | -0.897 (inactive) | -5.3 (inactive) | -3.11 | -1.09 | -0.648 | -1.13 | -3.03 | -1.52 | -2.54 | -0.299 (inactive) | -0.39 | 0.0224 | -0.728 (inactive)
3 | O=C1OCCC/C=C\[C@H]2OC34C=CCN(Cc5ccccc5)C(=O)[C@H]3N(CCCCCO)C(=O)[C@@H]4C12 (stereo not given in full) | 0.435 (inactive) | -0.094 | -0.457 (inactive) | -0.172 (inactive) | -0.123 (inactive) | -0.354 (inactive) | -0.412 | 1.17 (inactive) | 0.487 (inactive) | 1.76 | 0.379 | 0.65 | 0.414 | 1.03 | -0.42 | -0.0205 | -0.0419 (inactive) | 0.803 | -0.322 | 1.37 (inactive)
4 | COC(=O)[C@@]1(Cc2ccccc2)[C@H]2c3cc(C(=O)N4CCCC4)n(Cc4ccc(C(F)(F)F)nc4)c3C[C@H]2CN1C(=O)c1ccccc1 | -1.31 (inactive) | 0.689 | 2.24 (inactive) | 0.145 (inactive) | 1.45 (inactive) | 0.444 (inactive) | -0.467 | 0.262 (inactive) | 0.396 (inactive) | -3.03 | -0.567 | 1.88 | -0.499 | -0.331 | -1.59 | 1.5 | -0.657 (inactive) | -0.561 | -0.796 | 0.263 (inactive)
5 | CCC[C@@H]1C=C(C(=O)OCC)[C@H](c2ccccc2)N1S(=O)(=O)c1ccc(C)cc1 | -0.843 (inactive) | 0.316 | -0.0086 (inactive) | 0.979 (inactive) | -0.628 (inactive) | 0.0962 (inactive) | -0.788 | -0.671 (inactive) | -0.646 (inactive) | -0.135 | -1.78 | -0.937 | -2.37 | -1.19 | -2.96 | 3.86 | 0.437 (inactive) | -0.756 | -0.65 | 1.8 (inactive)
6 | CN(C)C(=O)[C@@]1(CCS(=O)(=O)c2ccccc2)N=C(c2ccc(OCCCO)cc2)O[C@H]1c1ccccc1N=[N+]=[N-] | 0.395 (inactive) | -0.148 | 28.1 (active) | 27.4 (active) | 1.78 (inactive) | 2.09 (inactive) | -0.76 | -2.01 (inactive) | -0.478 (inactive) | -0.984 | 0.137 | -0.471 | 1.27 | -1.68 | -0.941 | 0.121 | -0.477 (inactive) | -1.32 | -0.591 | -0.217 (inactive)
7 | CCC[C@@H]1[C@@H](Sc2ccccc2)[C@@H](C(=O)O)[C@H](c2ccc(C)cc2)N1S(=O)(=O)c1ccc(C)cc1 | 0.086 (inactive) | 0.0531 | 1.44 (inactive) | 0.495 (inactive) | -0.892 (inactive) | 1 (inactive) | -0.0334 | 1.82 (inactive) | 0.872 (inactive) | 1.27 | -0.861 | -0.571 | 0.699 | 0.116 | -2.59 | -0.772 | 1.41 (inactive) | -0.134 | -1.64 | -0.856 (inactive)
8 | CC(C)C(=C=CC[C@@H](O)c1cccc(OCCO)c1)CCO | 0.838 (inactive) | 0.0919 | 2.96 (inactive) | 0.108 (inactive) | 0.607 (inactive) | 0.233 (inactive) | 0.617 | -0.841 (inactive) | -0.471 (inactive) | -1.26 | 0.418 | 0.114 | 0.785 | 0.753 | -0.25 | 0.436 | 0.258 (inactive) | 0.314 | -1.18 | 0.625 (inactive)
9 | CC(c1ccccc1)C(O)C1C=CC2C(=O)N(c3ccccc3)C(=O)C2N1Nc1ccc(C#N)cc1 (stereo not given) | 1.16 (inactive) | 0.379 | 14 (active) | 1.58 (inactive) | 0.832 (inactive) | 0.264 (inactive) | 1.38 | -1.9 (inactive) | -4.04 (inactive) | -2.65 | 1.71 | -0.582 | 1.49 | 0.401 | -0.0442 | -0.372 | 0.0393 (inactive) | -0.0416 | 0.222 | 0.413 (inactive)
